Drawing on ChEMBL document CHEMBL5058541, this text covers ΔTm for 4 molecules.

Assay [1] concerns the target Bromodomain-containing protein 4 (Homo sapiens) (UniProt O60885). The note with it: Compound concentration 20.0 uM, Protein concentration 2.0 uM, Result type QC Liability.
Assay [2] concerns the target T1, Transcription intermediary factor 1-alpha (Homo sapiens) (UniProt O15164).
T1 sequence (whole entry): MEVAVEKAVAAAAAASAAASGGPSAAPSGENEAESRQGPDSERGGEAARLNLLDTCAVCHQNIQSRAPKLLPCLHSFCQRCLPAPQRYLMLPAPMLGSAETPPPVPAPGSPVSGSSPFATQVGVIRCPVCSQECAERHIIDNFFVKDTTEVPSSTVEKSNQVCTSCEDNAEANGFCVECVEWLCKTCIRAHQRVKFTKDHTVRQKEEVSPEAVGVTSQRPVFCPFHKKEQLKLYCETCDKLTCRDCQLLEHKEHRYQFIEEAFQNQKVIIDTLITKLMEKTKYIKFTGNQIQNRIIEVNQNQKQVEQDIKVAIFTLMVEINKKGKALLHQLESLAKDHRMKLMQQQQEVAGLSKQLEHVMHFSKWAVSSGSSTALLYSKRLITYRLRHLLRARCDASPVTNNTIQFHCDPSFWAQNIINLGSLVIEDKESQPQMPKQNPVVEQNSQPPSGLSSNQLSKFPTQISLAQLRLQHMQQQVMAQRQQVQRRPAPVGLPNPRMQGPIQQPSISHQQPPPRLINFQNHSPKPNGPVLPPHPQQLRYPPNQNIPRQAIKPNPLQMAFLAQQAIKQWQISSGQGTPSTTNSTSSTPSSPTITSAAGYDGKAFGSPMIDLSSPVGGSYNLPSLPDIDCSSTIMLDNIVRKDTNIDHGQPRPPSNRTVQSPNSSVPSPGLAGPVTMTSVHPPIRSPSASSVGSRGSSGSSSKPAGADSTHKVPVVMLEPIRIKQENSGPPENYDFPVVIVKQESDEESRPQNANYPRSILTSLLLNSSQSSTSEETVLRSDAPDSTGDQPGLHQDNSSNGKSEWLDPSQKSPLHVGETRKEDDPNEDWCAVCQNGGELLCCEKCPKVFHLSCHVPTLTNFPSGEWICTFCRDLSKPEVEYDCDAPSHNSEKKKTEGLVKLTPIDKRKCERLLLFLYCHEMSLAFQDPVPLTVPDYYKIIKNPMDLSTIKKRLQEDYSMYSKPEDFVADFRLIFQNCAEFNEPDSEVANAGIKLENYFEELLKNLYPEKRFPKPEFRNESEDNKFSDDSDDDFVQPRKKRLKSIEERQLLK
The note with it: Compound concentration 20.0 uM, Protein concentration 2.0 uM, Result type QC Liability.

Turning to `CN(c1ncccc1CNc1ccnc(-c2nc3c(F)c(Cl)ccc3[nH]2)n1)S(C)(=O)=O`, the values for the ΔTm in assay [1] and in assay [2] were -0.76 c and -0.07 c, respectively.

For `O=C(NCCCN1CCOC1=O)c1cnc(NCc2cc(Br)ccc2Br)nc1NC1CCCC1`, the ΔTm in assay [1] and in assay [2] was 0 c each time.

For the molecule `CN(C)C(=O)c1ccc(-c2cc(C(=O)N[C@@H]3CCc4ccccc43)no2)cc1O`, the ΔTm was -0.51 c in assay [1] and -0.594 c in assay [2].

As for `CS(=O)(=O)N1CCCC(NC(=O)[C@H](CCC2CCCCC2)NC(=O)c2ccc(CNC(=O)c3cnc4ccccn34)cc2)C1` (stereo partly drawn), the ΔTm in assay [1] amounted to 0.345 c; in assay [2] it was 0.0818 c.
